Experimental data from PubChem BioAssay (NCI).
This is part of a sample that, as a whole, favours compounds with a hit. Of some 83,000 tested, about 20% had one in any assay.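 The test compound was applied at a single concentration to cells in 96-well plates for 48 hours, and percent growth was recorded.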 The source made the active and inactive calls. The calls were made as follows: active = growth percent below 10; inactive = the rest.

system: MDA-MB-468 breast; assay: NCI-60 one-dose screen, 48 h (100 = growth as untreated, 0 = no growth, -100 = all killed); details: 10 µM unless noted

SMILES | growth
COc1cc(C)ccc1Oc1nc(Nc2ccc(N3CCOCC3)cc2)ncc1N=Cc1cc(C(F)(F)F)cc(C(F)(F)F)c1 | 71% (inactive)
O=C1CC[C@@H]2CCCC[C@@H]2C1 | 125% (inactive)
c1csc(-c2cc(-c3cc(-c4cccs4)[nH]n3)n[nH]2)c1 | 77.3% (inactive)
COc1ccc(-c2c3c(N)nc(-c4ccncc4)nc3nc3c2c(C)nn3-c2ccccc2)cc1 | 72.7% (inactive)
Cc1ccc(-c2nc(SCC(=O)c3ccccc3)nc(Nc3ccc(S(N)(=O)=O)cc3)c2C#N)cc1 | 113% (inactive)
Cc1cc(N(CCCNc2ccnc3cc(Cl)ccc23)Cc2ccc3c(c2)OCO3)nc(N2CCCCC2)n1 | -45.2% (active)
Nc1c(C(=O)Nc2cccc3ccncc23)sc2nc3c(cc12)C(=O)CCC3 | -12.6% (active)
COc1ccc(/C=N/N=C(/c2ccccc2)c2ccc3nc(-c4ccc(Cl)cc4)[nH]c3c2)cc1 | 70% (inactive)
COc1ccc(C(=O)c2cc3c(N)c(C(=O)Nc4ccc(Cl)cc4)sc3nc2C)cc1 | 76.7% (inactive)
NS(=O)(=O)Oc1ccc(NC(=O)C2CCCCCC2)cc1 | 109% (inactive)
CS(=O)(=O)c1ccc(-c2cc(-c3nnc(SCC(=O)Nc4ccc(C(=O)/C=C/c5ccc(Cl)cc5)cc4)n3-c3ccccc3)c3ccccc3n2)cc1 | 93.2% (inactive)
c1ccc(Nc2nc(-c3ccccn3)cs2)nc1 | -14.6% (active)
COc1ccc(-c2nc(-c3cc(OC)cc(OC)c3)[nH]c2-c2ccc(OC)cc2)cc1 | 31.4% (inactive)
